Reference: PubChem BioAssay (NCI)
Compounds without any hit were thinned out: in the full panel of roughly 83,000, 20% have a hit.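 Testing used 96-well plates and a 48-hour single-concentration exposure. Example: -40 means 40% of the starting cells died.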 Active and inactive are the calls of the source. How the source made its calls: active means growth percent below 10; inactive means the rest.

Columns and labels:
Assay in all cases: NCI-60 one-dose screen, 48 h (100 = growth as untreated, 0 = no growth, -100 = all killed)
Conditions in all cases: 10 µM unless noted
SN12C renal = system: SN12C renal
UO-31 renal = system: UO-31 renal
TK-10 renal = system: TK-10 renal
ACHN renal = system: ACHN renal
CAKI-1 renal = system: CAKI-1 renal
A498 renal = system: A498 renal
CCRF-CEM leukemia = system: CCRF-CEM leukemia
MOLT-4 leukemia = system: MOLT-4 leukemia
SR leukemia = system: SR leukemia
RPMI-8226 leukemia = system: RPMI-8226 leukemia
OVCAR-8 ovarian = system: OVCAR-8 ovarian
OVCAR-5 ovarian = system: OVCAR-5 ovarian
OVCAR-4 ovarian = system: OVCAR-4 ovarian
SK-OV-3 ovarian = system: SK-OV-3 ovarian
IGROV1 ovarian = system: IGROV1 ovarian
OVCAR-3 ovarian = system: OVCAR-3 ovarian
HS 578T breast = system: HS 578T breast
NCI/ADR-RES ovarian = system: NCI/ADR-RES ovarian
T-47D breast = system: T-47D breast

Measured: growth

O=C(O)c1ccc(NC(=O)c2ccc(Nc3ccnc(C(F)(F)F)c3)cc2)cc1
inactive: SN12C renal 104% | UO-31 renal 84.5% | TK-10 renal 105% | ACHN renal 98.9% | CAKI-1 renal 108% | A498 renal 105% | CCRF-CEM leukemia 120% | MOLT-4 leukemia 94.5% | SR leukemia 90% | RPMI-8226 leukemia 98.3% | OVCAR-8 ovarian 102% | OVCAR-5 ovarian 107% | OVCAR-4 ovarian 103% | SK-OV-3 ovarian 98.9% | IGROV1 ovarian 105% | OVCAR-3 ovarian 104% | HS 578T breast 96.8% | NCI/ADR-RES ovarian 102% | T-47D breast 93.8%

COc1ccc(C(=O)Nc2nc(-c3ccc(Cl)cc3)cs2)cc1
inactive: SN12C renal 101% | UO-31 renal 89.4% | TK-10 renal 122% | ACHN renal 94.4% | CAKI-1 renal 96.7% | A498 renal 91.5% | CCRF-CEM leukemia 104% | MOLT-4 leukemia 97.9% | RPMI-8226 leukemia 94.4% | OVCAR-8 ovarian 103% | OVCAR-5 ovarian 87% | OVCAR-4 ovarian 108% | SK-OV-3 ovarian 87.1% | IGROV1 ovarian 112% | OVCAR-3 ovarian 111% | HS 578T breast 94.3% | NCI/ADR-RES ovarian 120% | T-47D breast 89.1%

COc1ccc(-c2noc(N)c2-c2cc(OC)c3c(c2)OCO3)cc1
inactive: SN12C renal 35.8% | UO-31 renal 52.2% | TK-10 renal 39% | ACHN renal 40.8% | CAKI-1 renal 32.7% | MOLT-4 leukemia 18.4% | OVCAR-8 ovarian 26.6% | OVCAR-5 ovarian 61.6% | OVCAR-4 ovarian 91.7% | SK-OV-3 ovarian 27.6% | IGROV1 ovarian 44.6% | HS 578T breast 21.4% | T-47D breast 33.7%
active: CCRF-CEM leukemia 5.26% | SR leukemia -25.8% | RPMI-8226 leukemia 7.65% | OVCAR-3 ovarian -9.87% | NCI/ADR-RES ovarian 9.7%

CCC(C)CC(C)C(=O)c1c(O)ccn(OC)c1=O (stereo unspecified)
inactive: SN12C renal 69.7% | UO-31 renal 58.3% | TK-10 renal 98.7% | ACHN renal 46.1% | CAKI-1 renal 92.9% | A498 renal 98.7% | CCRF-CEM leukemia 39.8% | MOLT-4 leukemia 68.1% | SR leukemia 47.1% | RPMI-8226 leukemia 69.3% | OVCAR-8 ovarian 66.3% | OVCAR-5 ovarian 86.8% | OVCAR-4 ovarian 44.9% | SK-OV-3 ovarian 86.7% | IGROV1 ovarian 65% | HS 578T breast 93.2% | NCI/ADR-RES ovarian 57.1% | T-47D breast 82.9%

Clc1cccc(Cc2cn3cc(-c4ccccc4)nc3s2)c1
inactive: SN12C renal 68.2% | UO-31 renal 49.7% | TK-10 renal 69.2% | ACHN renal 27.9% | CAKI-1 renal 47.8% | A498 renal 84.9% | CCRF-CEM leukemia 63.4% | MOLT-4 leukemia 64.1% | RPMI-8226 leukemia 41.3% | OVCAR-8 ovarian 53.4% | OVCAR-5 ovarian 34.1% | OVCAR-4 ovarian 46.8% | SK-OV-3 ovarian 93.8% | IGROV1 ovarian 64.8% | OVCAR-3 ovarian 73.6% | HS 578T breast 76.8% | NCI/ADR-RES ovarian 60.2% | T-47D breast 11.5%

COc1cc(/C=C2\CCC/C(=C\c3ccc(OCC4CO4)c(OC)c3)C2=O)ccc1OCC1CO1 (stereo unspecified)
active: CCRF-CEM leukemia 1.96% | MOLT-4 leukemia -12.6% | RPMI-8226 leukemia -2.29% | OVCAR-8 ovarian 0.499% | IGROV1 ovarian -12.6%
inactive: SN12C renal 23.8% | UO-31 renal 47.6% | TK-10 renal 58.5% | ACHN renal 30.2% | CAKI-1 renal 72.2% | A498 renal 63.9% | OVCAR-4 ovarian 47.1% | SK-OV-3 ovarian 20.1% | HS 578T breast 23.4% | NCI/ADR-RES ovarian 56.8% | T-47D breast 46.3%

CCCCCCOc1ccc(/C=N/NC(N)=S)cc1
active: CCRF-CEM leukemia 6.97% | MOLT-4 leukemia 7.23% | RPMI-8226 leukemia 7.2%
inactive: SN12C renal 22.2% | UO-31 renal 17.8% | TK-10 renal 54.3% | ACHN renal 61.6% | A498 renal 99.7% | SR leukemia 69.5% | OVCAR-8 ovarian 70.6% | OVCAR-5 ovarian 84.5% | OVCAR-4 ovarian 26.5% | SK-OV-3 ovarian 90.6% | IGROV1 ovarian 13.9% | OVCAR-3 ovarian 28.5% | HS 578T breast 61.8% | NCI/ADR-RES ovarian 58.5% | T-47D breast 24%

COc1cccc(C2C(C#N)=C(N)Oc3cc(OC)ccc32)c1 (stereo unspecified)
active: CCRF-CEM leukemia -1.19% | MOLT-4 leukemia 1.42% | SR leukemia -30.3% | RPMI-8226 leukemia 9.12% | OVCAR-8 ovarian 3.88% | SK-OV-3 ovarian 3.13% | OVCAR-3 ovarian -28.9% | NCI/ADR-RES ovarian 3.99%
inactive: SN12C renal 24.9% | UO-31 renal 41.6% | TK-10 renal 50.6% | ACHN renal 29.7% | CAKI-1 renal 20.6% | OVCAR-5 ovarian 34.4% | OVCAR-4 ovarian 59.3% | IGROV1 ovarian 10.9% | HS 578T breast 11.3% | T-47D breast 55.8%

COC1=CC(c2ccc[nH]2)=N/C1=C\c1[nH]c(C)c(C(=O)CCC(=O)Oc2ccc3c(c2)CCC2C3CC[C@]3(C)C(=O)CC[C@@H]23)c1C (stereo partly specified)
inactive: SN12C renal 63.3% | UO-31 renal 52.9% | TK-10 renal 107% | ACHN renal 62.7% | CAKI-1 renal 60.1% | A498 renal 102% | CCRF-CEM leukemia 32.9% | MOLT-4 leukemia 25.6% | SR leukemia 10.1% | RPMI-8226 leukemia 68.3% | OVCAR-8 ovarian 80.8% | OVCAR-5 ovarian 55.6% | SK-OV-3 ovarian 85.5% | IGROV1 ovarian 79.5% | OVCAR-3 ovarian 89.1% | HS 578T breast 69.8% | NCI/ADR-RES ovarian 82.3% | T-47D breast 79.2%
